Results from PubChem BioAssay (NCI).
The panel holds about 83,000 compounds, 20% with a hit somewhere; the sample as a whole holds those more often.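 The test compound was applied at a single concentration to cells in 96-well plates for 48 hours, and percent growth was recorded.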 Unmarked numbers belong to inactive results. Calls of active or inactive are those of the source. Rule for the calls: active = growth percent below 10; inactive = the rest.

Experiments:
Assay in all cases: NCI-60 one-dose screen, 48 h (100 = growth as untreated, 0 = no growth, -100 = all killed)
Conditions in all cases: 10 µM unless noted
T-47D breast = system: T-47D breast
BT-549 breast = system: BT-549 breast
MDA-MB-435 melanoma = system: MDA-MB-435 melanoma
SW-620 colon = system: SW-620 colon
MCF7 breast = system: MCF7 breast
HCT-116 colon = system: HCT-116 colon
HCC-2998 colon = system: HCC-2998 colon
KM12 colon = system: KM12 colon

Row | SMILES | growth (T-47D breast) | growth (BT-549 breast) | growth (MDA-MB-435 melanoma) | growth (SW-620 colon) | growth (MCF7 breast) | growth (HCT-116 colon) | growth (HCC-2998 colon) | growth (KM12 colon)
1 | CC1CCCCC[N+]12CCCC2 (configuration not stated) | 107% | 107% | 100% | 107% | 97.2% | 109% | 117% | 106%
2 | COc1ccc2c(c1)/C(=C/c1c(-c3cc(OC)c(OC)c(OC)c3)nc3sccn13)C(=O)N2 | 86.6% | 98.9% | 100% | 99.9% | 92.4% | 88.3% | 106% | 84%
3 | CC(=O)/C(=C/c1ccc(-c2ccccc2)cc1)C(=O)c1ccccc1 | 48.6% | 89.5% | 80.9% | 85.5% | 39.6% | 57.6% | 98.9% | 80.5%
4 | COc1ccc(/C=C2\SC(=O)N(Cc3cc(=O)oc4ccc(OC)cc34)C2=O)cc1 | 63.1% | 77.4% | 100% | 106% | 82.5% | 82.8% | 95.4% | 88.9%
5 | CCCCCCCCc1ccc(CCC(N)(CO)CO)cc1 | 34% | 73.5% | -43.6% (active) | -83.8% (active) | -69% (active) | -69.8% (active) | -85.6% (active) | -66.5% (active)
6 | CCn1cc(C(=O)O)c(=O)c2cc(F)c(N3CCN(S(=O)(=O)c4ccc(Cl)cc4)CC3)cc21 | 41.1% | 12.6% | 25.1% | 24% | 14.3% | 4.8% (active) | 24.5% | 4.3% (active)
7 | CC1Cc2cc(F)ccc2-n2cccc21 (configuration not stated) | 102% | 111% | 96.9% | 96.1% | 107% | 114% | 106% | 110%
8 | CCCCCCCCCCCCCCCCCC1=NCCN1CCNC(C)=O | 85.8% | 99.1% | 103% | 107% | 79.2% | 69.1% | 92.3% | 73.4%
9 | COC(=O)[C@H](Cc1cn(C)cn1)NC(=O)[C@H](Cc1c[nH]c2ccccc12)NC(=O)Nc1cc(C(F)(F)F)cc(C(F)(F)F)c1 | -72.2% [100 µM] (active) | -88.6% [100 µM] (active) | -88.5% [100 µM] (active) | -38.1% [100 µM] (active) | -58.6% [100 µM] (active) | -89.1% [100 µM] (active) | -96.8% [100 µM] (active) | -86.6% [100 µM] (active)
10 | CCCCCCCCCCCCCCCCCCOP(=O)(O)O | 106% | 114% | 101% | 91.3% | 101% | 106% | 108% | 110%
11 | CCOc1ccc(N(C)c2ccc(/C=C/C3=[N+](C)c4ccccc4C3(C)C)cc2)cc1 | 23.2% | 3.12% (active) | -51% (active) | -40.4% (active) | 10.1% | -45.6% (active) | 11.4% | -93% (active)
12 | Cc1nn(-c2ccccc2)c(N)c1N=C1NC(=O)/C(=C/c2ccc(Cl)cc2)S1 | 74.4% | 75.8% | 66.9% | 82.2% | 70.9% | 83.6% | 121% | 78.3%
13 | COc1cc(-c2cc3cnccc3c3nc(N)c4ccncc4c23)cc(OC)c1OC | 37.5% | 42.2% | 4.6% (active) | 46.8% | 29.8% | 35.1% | 70.1% | 48.1%
14 | O=C(/C(Br)=C/c1ccccc1)c1ccccc1 | -31.7% (active) | 95.8% | -11.2% (active) | -77.3% (active) | 0.441% (active) | -100% (active) | 94% | 53.3%
15 | CCCCCCCCC1OC1CCCCCCCC(=O)O (configuration not stated) | 99% | 128% | 107% | 108% | 101% | 101% | 107% | 104%
16 | CCOC(=O)NNc1[nH]c(-c2ccc(OC)cc2)cc1C#N | 44.1% | 101% | 85% | 107% | 69.2% | 85.4% | 39.1% | 74.7%
17 | O=C1C(Cl)=C(Nc2ccc(Nc3ccccc3)c(NC3=C(Cl)C(=O)c4ccccc4C3=O)c2)C(=O)c2ccccc21 | 14.9% | 53.3% | 113% | 33.8% | 73.7% | 51.2% | 55.1% | 31.6%
18 | Nc1ncn([C@@H]2O[C@H](CO)[C@@H](O)C2(F)F)c(=O)n1 | 76.2% | 53.6% | 53% | 51.2% | 20.7% | 29.8% | 60.4% | 61.2%
19 | COc1ccc(/C=C(/C(=O)N2CCCCC2)c2cc(OC)c(OC)c(OC)c2)cc1 | 45.8% | 53.6% | -51.3% (active) | 23.2% | 18.2% | 17.6% | 46.8% | 16%
20 | Cn1cnc2nc[nH]c2c1=S | 96% | 98.6% | 109% | 99.8% | 94.2% | 106% | 102% | 105%
21 | O=c1[nH]c(=S)[nH]c(O)c1/C=C1\C=Nc2ccccc21 | 98.4% | 76.9% | 47.3% | 36.2% | 62.2% | 39.5% | 99.6% | 47.7%
22 | COc1ccc2nc3cc(Cl)ccc3c(NCCCNC(C)=O)c2c1 | 38.1% | 88.7% | 41.3% | 27% | 15.8% | 21% | 50.3% | 30.7%
23 | COC(=O)[C@H](Cc1cn(C)cn1)NC(=O)[C@@H](NC(=O)Nc1cc(C(F)(F)F)cc(C(F)(F)F)c1)C(C)(C)C | -63.9% [100 µM] (active) | -90.4% [100 µM] (active) | -89.3% [100 µM] (active) | -46.4% [100 µM] (active) | -59.2% [100 µM] (active) | -91.5% [100 µM] (active) | -94.2% [100 µM] (active) | -88.7% [100 µM] (active)
24 | CCOC(=O)C1=NN(c2ccccc2)C2=NC(=O)/C(=C\c3cn(-c4ccccc4)nc3-c3cc4ccccc4o3)C(=O)N12 | 86.6% | 97.4% | 108% | 91.9% | 75.6% | 89.1% | 101% | 97.5%
25 | COc1ccc(Cn2cc3c(c2-c2ccccc2)CCc2cnoc2-3)cc1N | 37.2% | 36.2% | -27.9% (active) | 23.5% | 16% | 9.53% (active) | -1.21% (active) | 6.52% (active)
26 | CCCCCCCCCCCCCCCCNC(=S)N/N=C/c1ccc(O)cc1O | 89.6% | 83.5% | 75.2% | 66.7% | 79.1% | 51.8% | 86.9% | 71.8%
27 | O=C(O)c1ccc(-c2nn(-c3ccc(C(=O)O)cc3)cc2CNc2ccc(Br)cc2)cc1 | 96.6% | 98.8% | 107% | 107% | 90.3% | 101% | 102% | 98.1%
28 | Cc1nc2ccccc2c(=O)n1-c1cccc(OCc2cn(-c3cccc(O)c3)nn2)c1 | 68.4% | 99.8% | 108% | 104% | 94.3% | 95.2% | 103% | 95.2%
29 | Oc1ccc(N=Nc2ccc(N=Nc3ccccc3)cc2)cc1 | 16.4% | 49% | 19.6% | 44.7% | 22.8% | 33.3% | 17.2% | 27.8%
